Pf apPOL block: Pf-apPOL DNA polymerase inhibition; Recombinant Pf-apPOL, molecular beacon fluorescence, 1.5 h; inhibition, % at 10 µM; 210,000 compounds, 0.25% hits; AID 1794808
mHTT CaM bind: mHTT-calmodulin interaction abrogation; P42858; AlphaScreen His-mHTT/GST-CaM binding, luminescence; inhibition, % at 15 µM; 190,000 compounds, 3.6% hits; AID 1671202;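 note: 0% = both proteins with DMSO and 100% = one protein alone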
Active calls of the source: *; / = no result given; ! = not active in a repeat. An excerpt weighted towards active compounds, which were near 3.5% of everything screened. Cut-off read from the data, not from the text of the source: active = inhibition above about 50%; inactive = the rest.

SMILES	Pf apPOL block	mHTT CaM bind
CCc1ccccc1NC(=O)Cn1ccc2c(=O)[nH]ccc21	29.7	22.9
Cn1cc2c3c(cccc31)CN(C(=O)Nc1cccc(Cl)c1F)CC2	-0.1	1.8
CCOC(=O)c1cnc2nc(C)ccc2c1Nc1ccc(F)c(F)c1	-3.7	33.7
Cc1[nH]n(-c2ccccc2)c(=O)c1C=Nc1c(C)[nH]n(-c2ccccc2)c1=O	-2.0	8.0
Cc1ccc(C(C)(c2ccc(N)cc2)c2ccc(N)cc2)cc1	-11.9	67.6*
Cc1ccc(S(N)(=O)=O)cc1NC(=O)c1ccc([N+](=O)[O-])cc1Cl	-2.5	5.1
CC(C)(C)c1csc(CN2CCN(C(=O)C3CC3)CC2)n1	-10.2	-7.0
COc1ccccc1N1CCN(C(=O)Nc2ccc(Cl)c(Cl)c2)CC1	1.6	12.0
CCC(Sc1nnc2c(n1)[nH]c1ccccc12)C(=O)Nc1cccc(C(C)=O)c1 (stereo not drawn)	1.1	64.8*!
CN(C)c1ccc(/C=C2\C(=O)Nc3ccc(Br)cc32)cc1	-34.3	99.0*
CN(C)c1ccc(NC(=O)c2ccc(Cn3cc([N+](=O)[O-])cn3)cc2)cc1	-3.5	75.0*
Cc1cccnc1NC(=O)c1c(O)c2cccc3c2n(c1=O)CCC3	-2.2	10.0
COc1ccc(CCNC(=O)c2cc(-c3ccc(Cl)c(Cl)c3)on2)cc1OC	-0.4	0.0
COc1cc(OC)cc(-c2nc3n(n2)C(c2ccc(F)cc2)C2=C(CCCC2=O)N3)c1 (stereo not drawn)	1.7	56.8*
COc1cccc(C(=O)N2CCc3c(c(C(=O)NCc4ccc(Cl)cc4)nn3C)C2)c1	-1.5	89.6*
Cc1ccnc(NC(=O)C2CCCC2)c1	-1.5	-3.8
COc1ccc(Nc2nc(Cl)nc(NC(C)C)n2)cc1	-3.4	6.0
CC1(C)CC(=O)C2=C(C1)c1c(ccc3ncccc13)NC2c1ccccc1 (stereo not drawn)	-0.8	19.0
O=C(c1ccco1)N1CCCC(c2ccnc(Nc3ccccc3)n2)C1 (stereo not drawn)	-3.6	21.9
CCOc1ccc(Nc2c([N+](=O)[O-])cc([N+](=O)[O-])c3cccnc23)cc1	-5.9	29.0
CCOc1ccc(CNC(=O)C2CCN(c3nc4cccnc4s3)CC2)cc1	-6.5	-14.3
CC(C)(C1=CC(=O)c2ccccc2C1=O)C1OCC2(CO1)CC1C=CC2C1 (stereo not drawn)	/	53.1*
CCCCC[C@@H](C)N1C[C@@H](COCc2ccccc2)Oc2cc(N3CC[C@H](O)C3)ccc2S1(=O)=O	-3.3	89.7*
N#Cc1c(-c2cccs2)cc(-c2ccco2)[nH]c1=O	71.5*	/
Clc1nc(NCc2ccco2)nc(NC2CCCCC2)n1	/	-3.7
SMILES	Pf apPOL block	mHTT CaM bind
CCOC(=O)c1cnc2nc(C)ccc2c1Nc1ccc(Cl)cc1	-8.4	65.7*
O=C(CN1CCc2ccccc2C1C(=O)N1CCCCC1)NCc1ccc(F)cc1Cl (stereo not drawn)	-8.1	0.0
CN(C)c1ccc(Nc2nc(-c3ccc(Cl)c(Cl)c3)cs2)cc1	-1.1	82.2*
CCN(CC)c1ccc(N=C2C=CC(=O)c3ccccc32)c(C)c1	-0.3	/
Cc1cccc(-n2cc(C3CCN(S(=O)(=O)Cc4cc(F)cc(F)c4)CC3)cn2)c1	3.3	-3.0
Cc1ccc(C(=O)N2CCC(CCNS(=O)(=O)c3c(C)noc3C)CC2)cc1	-0.6	61.9*
Cc1ccnc(N2CCCC(C(=O)N3CCCCCC3)C2)n1 (stereo not drawn)	-3.8	-2.3
CN(CC(=O)NC1CCCCC1)S(=O)(=O)c1ccc2[nH]c3c(c2c1)CCCC3	0.3	96.8*
Cc1ccc(C=C2Oc3cc(OCc4ccc([N+](=O)[O-])cc4)ccc3C2=O)o1	2.9	7.7
N#CC1=C(N)Oc2n[nH]c(-c3ccc(Br)cc3)c2C1c1cn[nH]c1-c1ccc(F)cc1 (stereo not drawn)	-0.3	59.0*
CCC(CC)C(=O)N1CCN(c2nccn2-c2ccc(C)cc2)CC1	-9.5	21.6
COc1ccc(C2C3=C(CCCC3=O)Nc3nc(-c4cccc(Cl)c4)nn32)cc1OC (stereo not drawn)	-6.5	18.2
FC(F)(F)COc1nc(Cl)nc(Nc2ccccc2)n1	-4.0	86.0*
CC(C)n1nc(CO)c2c1CCN(C(=O)Cc1ccccc1)C2	0.7	-3.6
O=C(Nc1cccc(O)c1)c1nn2c(C(F)(F)F)cc(-c3ccco3)nc2c1Br	6.7	61.0*
CCn1c(C(=O)N2CCN(Cc3ccccc3)CC2)cc2sccc21	-6.6	57.2*
Cc1ccnc(Nc2nc(C)c(C(=O)N3CCCC3)s2)c1	24.3	0.7
Cc1occc1C(=O)N1CCN(c2ccccn2)CC1	-10.2	-4.3
Cc1ccc(SCC(=O)Nc2ccc(F)cc2)cc1	-6.0	/
CCC(=O)NC(c1ccccc1Cl)c1cc([N+](=O)[O-])c2cccnc2c1O (stereo not drawn)	-3.2	100.0*
COc1ccc(C(=O)C=Cc2cccc(O)c2)cc1	-3.0	12.8
CN1C(=O)CC(C(=O)O)SC1=Nc1ccc(Br)cc1 (stereo not drawn)	7.9	2.0
Cn1nc(C(=O)NCc2ccccc2)c2c1CCN(C(=O)c1ccccc1)C2	1.3	36.5
C1=CC2CC1CC21COC(c2ccc3oc4ccccc4c3c2)OC1 (stereo not drawn)	/	-17.1
O=[N+]([O-])c1cccc2c1NC(c1ccc(Br)cc1)C1CC=CC21 (stereo not drawn)	1.1	82.0*
SMILES	Pf apPOL block	mHTT CaM bind
CCOc1ccccc1-n1c(SCc2ccccc2F)nc2[nH]ncc2c1=O	-8.4	12.0
Cc1ccnc(Nc2nc(-c3ccc(O)c(O)c3)cs2)c1	0.5	92.0*
O=C(O)c1cccc2c1NC(c1ccccc1[N+](=O)[O-])C1CC=CC21 (stereo not drawn)	-9.2	92.0*
CCCOc1ccc(CNC(=O)C2CCc3nc(N4CCCC4)ncc3C2)cc1 (stereo not drawn)	2.5	2.6
COc1ccc(NC(=O)[C@@H]2CC=C[C@@H]3CCN(Cc4ccccc4)C(=O)[C@@H]32)cc1	-4.2	2.2
O=C(Nc1ccccc1F)c1cnc(-c2ccc(F)cc2)nc1-c1ccncc1	86.0*	30.4
COc1cccc(C2=N/C(=C/c3cc(Br)ccc3OC)C(=O)O2)c1	4.0	2.0
Cn1nccc1C(=O)N1CCC(CCOc2ccccc2)CC1	1.9	5.5
Cc1nc(N2CCCCC2)c2c(C)nn(-c3ccccc3)c2n1	-4.9	-31.9
Cc1cc(N2CCN(C)CC2)nc2ccc(NC(=O)/C=C/c3ccccc3Cl)cc12	3.6	93.0*
Cn1cc(-c2nc(C(=O)NCc3ccccc3)cs2)c2cccnc21	-1.4	45.9
Clc1ccc(-c2cnc3n2CCC3)cc1Cl	-4.9	89.0*
COc1ncc(-c2ccc(N3C(c4ccsc4)=Cc4ccc(F)cc4C3CC(=O)c3ccco3)cc2)cn1 (stereo not drawn)	-6.2	15.1
COc1cc2c(cc1OC)C(C(=O)Nc1ccc(F)cc1)C1c3ccccc3CCN1C2=O (stereo not drawn)	-0.4	9.0
OC(CNCc1csc2ccccc12)c1ccccc1 (stereo not drawn)	-4.2	/
CC(=O)N1CCN(c2nc3c(s2)CC(C(=O)Nc2ccc(C)c(C)c2)CC3)CC1 (stereo not drawn)	2.9	7.2
